Assay results published in PubChem BioAssay AID1259311 (ICCB-Longwood Screening Facility, Harvard Medical School, 2017).
Values joined by “and” are separate entries in the source; they are usually repeats but may differ in a detail not shown here. Identical values can stand only once. Among all 330,000 compounds or so, about 1,100 (0.33%) were called active. The sample holds actives, similar compounds and a random draw of the others, so the mix is not that of the screen. Cut-off read from the data, not from the text of the source: active = inhibition above about 85%; inactive = the rest. Where a structure was tested more than once in an assay, its records may differ in their call.

assay: growth inhibition of S. aureus RN4220, primary screen, OD600 (AID 1259311); settings: OD600, 16 h, stronger effect = higher value;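 note: plate controls were untreated cells for no effect and reference antibiotic for full effect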

SMILES	inhibition
COc1ccc(C=NNC(=O)c2ccccc2OC)cc1COc1ccccc1[N+](=O)[O-]	4.25% (inactive)
O=C(NN=Cc1c[nH]c2ccccc12)c1[nH]c2ccc(Br)cc2c1-c1ccccc1	86.5% (active)
COC(=O)[C@@]12CCCCN1C(c1ccc(-c3ccc4c(c3)OCO4)cc1)C1C(=O)N(C)C(=O)C12 (stereo partly drawn)	-2.68% (inactive)
CC(=NNC(=O)CNC(=O)C1COc2ccccc2O1)c1ccc([N+](=O)[O-])cc1 (stereo not drawn)	2.91% (inactive)
CCCCC1CC1C(NC(=O)c1ccccc1)c1ccccc1C(F)(F)F (stereo not drawn)	9.97% (inactive)
Cc1ccc(NC(=S)Nc2ccc(F)cc2)cc1	-0.939% (inactive)
O=c1c2ccccc2nc(/C=C/c2ccc(F)cc2)n1-c1ccccc1O	97.2% (active)
Cc1ccc(C=NNC(=O)c2ccco2)cc1	-0.191% (inactive)
Cc1ccsc1C(=O)OCC(=O)c1cc(C)n(CC2CCCO2)c1C (stereo not drawn)	2.84% (inactive)
Cc1ccc(S(=O)(=O)N(Cc2cccc([N+](=O)[O-])c2)C(=O)N2CCN(C)CC2)cc1	2.8% (inactive)
C/C(C=Nn1c(-c2cccnc2)n[nH]c1=S)=C\c1ccco1	12.6% (inactive)
Cc1cccc(OCC(=O)NN=Cc2ccc(N(C)C)cc2)c1	6.39% (inactive)
O=C(NN=Cc1ccccc1)c1ccc(CN2C(=O)c3cccc4cccc2c34)cc1	0.745% (inactive)
OCc1ccc(OCCCOc2cccc3cccnc23)cc1	4.11% (inactive)
CCCCN1C(=S)NCC1Cc1ccc(O)cc1 (stereo not drawn)	4.99% (inactive)
CC=C(C)C(=O)NCCN1C2=NCC(C(C)C)N2CC1Cc1ccc(O)cc1 (stereo not drawn)	5.17% (inactive)
COc1ccc(NC(=O)/C(Cl)=C(/Cl)S(=O)Cc2ccc(C)cc2)cn1 (stereo not drawn)	93.4% (active)
COC(=O)C1=C(C(=O)OC)C2Nc3ccccc3[C@@]23CC(C(=O)OC)N(C(=O)c2cccs2)C3=N1 (stereo partly drawn)	2.73% (inactive)
CCOC(=O)C1=C(c2ccc(OC)cc2)C(=O)c2ccccc2C1=O	96.9% (active)
O=C1CS/C(=N/N=Cc2ccncc2)N1	2.12% (inactive)
CC1COc2ccccc2N1C(=O)c1ccc(F)cc1 (stereo not drawn)	1.99% (inactive)
O=C(O)C(c1ccccc1)N1C(=O)/C(=C\c2ccc(-c3cccc(Cl)c3)o2)SC1=S (stereo not drawn)	95.5% (active)
O=C(CCl)N(Cc1cccc([N+](=O)[O-])c1)c1cccc(Cl)c1	94.9% (active)
S=c1[nH]nc(-c2cccc(Cl)c2)n1N=Cc1ccc(-c2ccccc2Br)o1	10.7% (inactive)

SMILES	inhibition
Oc1ccccc1C1=NN(c2ccccc2)C(c2ccccc2)C1 (stereo not drawn)	94% (active)
CNC(=O)C(=NO)c1ccccc1	0.94% (inactive)
Cc1ccc(OCC(=O)NNC(=S)NCc2ccccc2)cc1	3.38% (inactive)
COc1ccc2c(c1)C(=O)CC(c1ccccc1)O2 (stereo not drawn)	2.06% (inactive)
Cc1c(CCOC(=O)c2cc([N+](=O)[O-])ccc2Cl)sc[n+]1CCCCS(=O)(=O)[O-]	-3.66% (inactive)
COc1ccc(C=NN=Cc2ccc(OC)c(OC)c2)cc1OC	-1.08% (inactive)
CN(C)C=Nc1sc2c(c1C#N)CC(C)(C)NC2(C)C	2.77% (inactive)
COc1ccc(-c2csc3ncnc(N4CCN(S(=O)(=O)c5cccc(F)c5)CC4)c23)cc1	2.78% (inactive)
S=C(Nc1ccccc1)Nc1ccc2ccccc2c1	-8.9% (inactive)
COc1ccc(CC(O)=C(C#N)c2nc3ccccc3[nH]2)cc1OC	-2.45% (inactive)
CCCCCCCCCCCCn1ccc(=N)cc1	101% (active)
CC1CN(C(C)CO)C(=O)c2cccc(NC(=O)Nc3ccc(C(F)(F)F)cc3)c2OC1CN(C)C (stereo not drawn)	0.322% (inactive)
NC(COc1cc(Cl)cc(Cl)c1)=NO	1.6% (inactive)
COc1c(O)ccc(C=NNC(=O)c2ccc3c(c2)OCCO3)c1[N+](=O)[O-]	0.97% (inactive)
COc1ccc(C(=O)NN=Cc2ccc(OC)c(CN3CCCc4ccccc43)c2)cc1	0.711% (inactive)
COc1ccc(C=NNC(=O)C(=O)N2CCCCCC2)cc1	0.0129% (inactive)
COc1ccc(CCN2C(=O)CSC2=NNC(=O)c2cccs2)cc1OC	2.01% (inactive)
O=C(O)c1ccc(NN=Cc2cc3ccccc3nc2Cl)cc1	-0.883% (inactive)
CC(C)(C)OC(=O)NC(Cc1ccccc1)C(=O)NC(CO)C(O)C1CC1C(=O)NC1CC1 (stereo not drawn)	2.57% (inactive)
Cn1cc(Cl)c(C(=O)NNC(=S)Nc2cccc(Cl)c2)n1	4.73% (inactive)
CC1=NOC(=O)C1=Cc1ccc(-c2ccc(Cl)c(C(=O)O)c2)o1	3.22% (inactive)
O=C(Nc1ccccc1)Oc1cccc2cccnc12	94.9% (active)
CCOC1OC(C(=O)N2CCCCCCC2)=CC(c2ccc(C(F)(F)F)cc2)C1CCCO (stereo not drawn)	7.41% (inactive) and 6.78% (inactive)
O=C(CSc1nc2ccccc2c(=O)n1-c1ccccc1F)N1CCOCC1	-0.567% (inactive)

SMILES	inhibition
NC(=O)N1CCCC1C(=O)Nc1ccc(Cl)c(Cl)c1 (stereo not drawn)	0.288% (inactive)
CN1CCc2c(sc(N=Cc3cc(Cl)ccc3O)c2C#N)C1	5.61% (inactive)
O=C(O)CC1(CC(=O)Nc2cccc(C(F)(F)F)c2)CCCC1	3.93% (inactive)
CCN(CC)S(=O)(=O)c1cccc(-c2n[nH]c(=S)n2N=Cc2ccc(OC)cc2)c1	15% (inactive)
COc1ccc(CN2CCC(=O)N(C(CO)CC(C)C)CC2)cc1 (stereo not drawn)	3.45% (inactive)
CN1CCN(N=Cc2nc(-c3ccccc3Cl)n3ccccc23)CC1	7.72% (inactive)
COC(=O)C(C=NOCc1ccc([N+](=O)[O-])cc1)NC(=O)c1cccc(Cl)c1 (stereo not drawn)	-3.78% (inactive)
O=C(CN1C(=O)C(=Cc2ccc(C(F)(F)F)cc2)Sc2ccccc21)NCc1ccco1	2.46% (inactive)
CN1CCN(CCC(=O)NN=Cc2cc([N+](=O)[O-])ccc2O)CC1	88.7% (active)
CN(C)c1ccc(C(=NO)C(F)(F)F)cc1	19.2% (inactive)
COc1ccccc1NC(=O)c1ccc2nc(N3C(=O)CCC3=O)sc2c1	2.05% (inactive)
O=C(Nn1cnnc1)c1ccc([N+](=O)[O-])cc1	4.07% (inactive)
CC(C(O)c1ccccc1)N(C)C(=O)CCc1ccccc1 (stereo not drawn)	0.814% (inactive)
CCOCC(=O)Nc1ncc(S(=O)(=O)c2ccc([N+](=O)[O-])cc2)s1	90.6% (active)
O=C(/C=C/c1ccc([N+](=O)[O-])o1)NNC(=O)c1ccc(F)cc1	99.6% (active)
O=C(CC(O)(C(F)(F)F)C(F)(F)F)Nc1ccc(Cl)c(Cl)c1	100% (active)
CC(C)(C=NO)N(O)C=C1C=CC(=O)C=C1	1.68% (inactive)
Nc1nonc1-n1nnc(C(=O)NN=Cc2ccncc2)c1CN1CCCCC1	1.52% (inactive)
O=C(O)CCC(=NNc1ncc(C(F)(F)F)cc1Cl)C(=O)O	4.71% (inactive)
O=C(Nc1ccccc1C(=O)Nc1ccncc1)c1ccc([N+](=O)[O-])cc1	3.63% (inactive)
COC(=O)C1=C(C)N(c2ccc(C)cc2)/C(=C/c2ccc(O)cc2)C1=O	84.9% (active)
COc1ccccc1CN1CCN(C(c2ccccc2)c2ccccc2)CC1	-0.651% (inactive)
COC(=O)NN=C(C)c1ccc(Br)cc1	0.736% (inactive)
Cc1nc2ccccc2c(=O)n1-c1ccc(Cl)cc1Cl	2.26% (inactive)

SMILES	inhibition
COc1cc(NS(=O)(=O)c2ccc(NC(=O)c3ccc([N+](=O)[O-])cc3)cc2)ncn1	2.54% (inactive)
Cc1c(CCO)sc[n+]1CC(=O)OC12CC3CC(CC(C3)C1)C2	4.95% (inactive)
CC(=O)OC1CC[C@@]2(C)C(CCC3C4CCC(C(C)O)[C@@]4(C)CC(=O)C32)C1 (stereo partly drawn)	3.21% (inactive)
OCCC1CC(O)C(O)[C@@]2(CCCc3ccccc3O2)O1 (stereo partly drawn)	-1.69% (inactive) and 51.2% (inactive) and 98.7% (active)
Cc1ccc(NCC(=O)NN=Cc2ccc([N+](=O)[O-])o2)cc1	7.24% (inactive)
O=C(Nc1nnc(C2COc3ccccc3O2)o1)c1ccc(F)cc1 (stereo not drawn)	98.2% (active)
CCc1ccc2c(c1)C1(NN=C(c3ccccc3)S1)C(=O)N2 (stereo not drawn)	92.6% (active)
COc1ccc(C(C)=NNC(=O)C(NC(=O)c2ccccc2)c2n[nH]c(=O)c3ccccc23)c(OC)c1 (stereo not drawn)	1.72% (inactive)
COc1cccc(NC(=S)N(Cc2ccc(C)cc2)Cc2ccccn2)c1	2.66% (inactive)
COC(=O)[C@@]1(Cc2ccc(OC)cc2)C2c3cc(C(=O)N4CCCC4)n(CCSCCO)c3CC2CN1C(=O)c1ccccc1 (stereo partly drawn)	3.17% (inactive)
N#CC(=C(O)c1ccco1)c1ccccn1	2.69% (inactive)
OCCC1CC(O)C(O)[C@]2(Cc3ccccc3O2)O1 (stereo partly drawn)	1.1% (inactive) and -0.123% (inactive) and 7.32% (inactive)
O=C(CSc1nc2ccccc2c(=O)n1-c1ccc(F)cc1)NC1CC1	-2.32% (inactive)
CCOc1ccc(Br)cc1C(=O)NN=Cc1c[nH]c2ccccc12	-6.23% (inactive)
O=C1C(=O)N(CC2COc3ccccc3O2)c2ccccc21 (stereo not drawn)	5.32% (inactive)
CCN1CC2C3C(=O)N(C)C(=O)C3[C@](Cc3ccccc3)(C1=O)N2C(=O)c1ccccc1 (stereo partly drawn)	1.95% (inactive)
COc1ccc(C(C)=NOCC(=O)N2CC3(C)CC2CC(C)(C)C3)cc1 (stereo not drawn)	4.12% (inactive)
O=C(NN=Cc1ccsc1)c1cc(-c2cccs2)nc2ccccc12	2.77% (inactive)
COc1ccccc1NC(=S)N1CCN(c2ccc(F)cc2)CC1	3.36% (inactive)
Cc1cc(C)n(C(=O)C(C#N)=NNc2cc(Cl)cc(Cl)c2)n1	99.6% (active)
CCCc1c(C(=O)NN=Cc2ccc(OC)c(OCc3ccccc3)c2)nnn1-c1nonc1N	14% (inactive)
